Source: PubChem BioAssay (The Scripps Research Institute Molecular Screening Center)
TEAD-YAP inh = TEAD-YAP interaction inhibition; inhibition, % at 9.12 µM; HEK-TIYL cells, TEAD-Gal4/YAP UAS-luciferase luminescence; actives 1.4% (n = 640,000); in the data active = inhibition above about 32%
GPR151 ag = activates the human receptor GPR151; Q8TDV0; PathHunter beta-arrestin GPR151 cells, luminescence; activation, % at 11.2 µM; actives 1% (n = 650,000); AID 1508602; in the data active = activation above about 4.9%
FBW7 activator = human FBW7 E3 ligase activation, primary screen. Q969H0. AlphaScreen FBW7–phospho-cyclin E peptide binding, activator screen. normalized activity (activation), % at 26.1 µM. actives 0.13% (n = 650,000). AID 1259310; in the data active = normalized activity above about 1.9%;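 also: purified mutant Fbw7 with reduced substrate affinity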
MITF primary = blocks human microphthalmia-associated transcription factor; O75030; AlphaScreen MITF homodimerization, bead proximity signal; inhibition, % at 2.6 µM; actives 0.91% (n = 650,000); AID 1259374; in the data active = inhibition above about 50%
Target sequence (O75030 whole entry, looked up): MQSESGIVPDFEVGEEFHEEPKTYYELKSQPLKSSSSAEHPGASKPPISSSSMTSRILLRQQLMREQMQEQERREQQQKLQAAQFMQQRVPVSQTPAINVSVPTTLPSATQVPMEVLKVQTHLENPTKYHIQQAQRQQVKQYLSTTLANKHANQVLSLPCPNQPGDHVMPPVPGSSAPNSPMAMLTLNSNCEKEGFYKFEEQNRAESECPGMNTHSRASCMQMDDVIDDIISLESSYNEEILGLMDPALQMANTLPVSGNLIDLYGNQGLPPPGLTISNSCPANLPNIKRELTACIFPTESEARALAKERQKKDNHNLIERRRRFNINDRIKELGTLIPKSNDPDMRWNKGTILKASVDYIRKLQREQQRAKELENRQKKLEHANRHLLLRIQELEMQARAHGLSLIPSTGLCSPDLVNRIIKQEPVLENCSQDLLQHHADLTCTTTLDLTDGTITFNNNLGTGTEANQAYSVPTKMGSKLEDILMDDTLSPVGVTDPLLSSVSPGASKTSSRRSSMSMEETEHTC
MITF inh conf = human MITF inhibition, confirmation; shares compounds with MITF primary; AlphaScreen MITF homodimerization, biotin/His-MITF beads; inhibition, % at 2.6 µM; actives 16% (n = 4,700);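 active = inhibition above a cutoff derived from the DMSO control wells, cut at about 28% in these data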;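 also: inhibitors lower the bead chemiluminescence by keeping MITF from dimerizing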
AlphaScreen DR = counter-screen: compounds optically interfering with AlphaScreen; shares compounds with MITF primary; AlphaScreen optical interference counterscreen, cell-free; actives 6% (n = 480); IC50, µM; AID 1259373; call rule not given here
AS interf ctr = optically interferes with AlphaScreen signal; shares compounds with MITF primary; LysRS AlphaScreen counterscreen, signal interference, triplicate; inhibition, % at 2.6 µM; actives 7.6% (n = 4,700);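 active = inhibition above a cutoff derived from the DMSO control wells, cut at about 30% in these data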
Large screens that a line does not name were inactive (follow-up assays come after a bar, where shown); ! = a repeat was not active. The list is not random: actives were taken first. Their share in the collection is about 3.5%.

Clc1cccc(CN2CCN(Cc3ccccn3)CC2)c1	MITF primary 70 | MITF inh conf inactive | AS interf ctr inactive
CCC(C)NCCCOc1cccc(Br)c1 (stereo unspecified)	MITF primary 80 | MITF inh conf inactive | AS interf ctr inactive
O=C(COc1ccccc1[N+](=O)[O-])Nc1ccccc1Cl	none
CC1(C)CC(=O)c2cc(-c3ccccc3)n(-c3ccc(Cl)c(Cl)c3)c2C1	none
COCCCNC(=O)c1c(O)nc2c(C)cccn2c1=O	none
CCOC(=O)C(=O)Cc1ccc2ccccc2n1	MITF primary 53 | MITF inh conf inactive | AS interf ctr inactive
COc1cccc(N2CC(NC(=O)N3CCN(c4ccc(C(C)=O)cc4)CC3)CC2=O)c1 (stereo unspecified)	none
O=C(O)c1cccc(NC(=O)c2ccc(Cl)c([N+](=O)[O-])c2)c1	none
O=C(O)CCC(NCc1ccco1)C(=O)O (stereo unspecified)	MITF primary 62 | MITF inh conf 56 | AlphaScreen DR inactive | AS interf ctr inactive
CCOc1ccc(OCC)c(S(=O)(=O)NCc2cccnc2)c1	MITF primary 57 | MITF inh conf inactive | AS interf ctr inactive
Cc1cc(C)c2cc(C#N)c(N3CCCN(C(=O)CCC(=O)O)CC3)nc2c1	none
COc1ccc(CCN(CCC(=O)O)CCC(=O)O)cc1OC	MITF primary 57.6 | MITF inh conf inactive | AS interf ctr inactive
CCCNc1nc(-c2cccc(C(C)=O)c2)nc2c1ncn2C1CCCCC1	none
CCN1C(=O)NC(c2ccc([N+](=O)[O-])cc2)C(C(=O)OCCc2ccccc2)=C1C (stereo unspecified)	MITF primary 75.9 | MITF inh conf inactive | AS interf ctr inactive
CS(=O)(=O)N1CCN(Cc2ccccn2)CC1	MITF primary 77 | MITF inh conf inactive | AS interf ctr inactive
CC1(C)CC2CC(C)(CN2C(=O)COC(=O)c2ccccc2)C1 (stereo unspecified)	none
COC(=O)c1c(OCc2cccnc2)cc(=O)n2c1CCN(C(=O)C1CCCCC1)CC2	MITF primary 68.7 | MITF inh conf inactive | AS interf ctr inactive
CC1CCCC(N2CCN(c3ccc([N+](=O)[O-])cc3)CC2)C1 (stereo unspecified)	none
CN(C)CCNc1nc(C2COc3ccccc3O2)nc2ccc(-c3cn[nH]c3)cc12 (stereo unspecified)	MITF primary 52! | MITF inh conf 64 | AlphaScreen DR inactive | AS interf ctr inactive
N#Cc1ccc(CSCC(=O)NN=C2CCCC2)cc1	MITF primary 51 | MITF inh conf inactive | AS interf ctr inactive
Cc1ccc(C(C)C)cc1OCCOCCN1CCNCC1	MITF primary 70.6 | MITF inh conf inactive | AS interf ctr inactive
O=C(c1cccc(F)c1)N1CCN(Cc2cccc(F)c2)CC1	MITF primary 57 | MITF inh conf inactive | AS interf ctr inactive
CCOc1ccc(C2c3[nH]c4ccccc4c3CCN2C(=O)CCn2ccnc2C)cc1 (stereo unspecified)	none
CC(NCC1(N2CCOCC2)CCCCC1)C(=O)N1CCc2ccccc21 (stereo unspecified)	MITF primary 53 | MITF inh conf inactive | AS interf ctr inactive
OC(CNc1ccccc1)Cn1ccc2ccccc21 (stereo unspecified)	MITF primary 52.4 | MITF inh conf inactive | AS interf ctr inactive
COC(=O)c1ccc(=O)c2nc3/c(=C/O)c(O)cc(=O)c3[nH]c12	MITF primary 76.8 | MITF inh conf 85.6 | AS interf ctr inactive
CC(=O)N(/C=C1\Sc2ccccc2C1=O)c1ccc(I)cc1	none
CCOC(=O)c1c(NC(=O)CSc2nnc(C)s2)sc2c1CCC2	MITF primary 54 | MITF inh conf inactive | AS interf ctr inactive
N#Cc1ccccc1NC(=O)c1ccc(S(=O)(=O)N2CCOCC2)cc1	MITF primary 55 | MITF inh conf inactive | AS interf ctr inactive
CC(=O)Nc1ccc(OS(=O)(=O)c2ccccc2[N+](=O)[O-])cc1	MITF primary 55.9 | MITF inh conf inactive | AS interf ctr inactive
O=C1N/C(=C/c2cccn2-c2ccccc2)C(=O)N1Cc1ccccc1F	MITF primary 55.2 | MITF inh conf inactive | AS interf ctr inactive
COc1ccccc1NC(=O)CNCCN1CCOCC1	MITF primary 86 | MITF inh conf inactive | AS interf ctr inactive
CCOc1cc(C2C(C(=O)OC(C)C)=C(C)NC3=C2C(=O)CC(c2ccc(OC)cc2)C3)cc(Br)c1O (stereo unspecified)	none
CCN1CCN(CC(=O)Nc2ccc(N3CCCCC3)cc2)CC1	MITF primary 81 | MITF inh conf inactive | AS interf ctr inactive
CCCCC(=O)OCCCN1C(=O)c2cccc3c(N4CCCCC4)ccc(c23)C1=O	none
Cc1ccc(/C=C/C(=O)Nc2ccccc2Cl)o1	MITF primary 52 | MITF inh conf inactive | AS interf ctr inactive
O=C(N/C(=C/c1ccccc1)C(=O)N1CCCCCCC1)c1ccccc1	none
CCOC(=O)c1sc(-c2ccccc2)cc1NC(=O)c1cc2ccccc2cc1OC	none
CCOc1ccc(OCCCNC(C)(C)C)cc1	MITF primary 69 | MITF inh conf inactive | AS interf ctr inactive
Cc1nc([N+](=O)[O-])cn1CC(=O)Nc1ccc(F)c(Cl)c1	MITF primary 53 | MITF inh conf inactive | AS interf ctr inactive
Cc1ccccc1CN1CCN(Cc2ccccn2)CC1	MITF primary 79 | MITF inh conf inactive | AS interf ctr inactive
O=C(NC(c1ccccc1)c1ccccc1)N1CCC(Cn2cnc3ccccc32)CC1	MITF primary 56 | MITF inh conf inactive | AS interf ctr inactive
COc1ccc(C2=NN3C(C2)c2cc(Cl)ccc2OC3c2ccc(OC)c(OC)c2)cc1 (stereo unspecified)	none
CCC(C)NC(=O)c1cccc(N2CCCC2=O)c1 (stereo unspecified)	none
Cc1cc2c(c(=O)n1C)C1(C(=O)N(Cc3ccccc3Cl)c3ccccc31)C(C#N)=C(N)O2 (stereo unspecified)	none
CCC1(C)NC(=O)N(/N=C/c2ccc(OCC(=O)N3CC(C)OC(C)C3)c(OC)c2)C1=O (stereo unspecified)	none
CN1CCN(CC(O)COc2ccc(Br)cc2)CC1 (stereo unspecified)	none
CCCCC(=O)NNC(=O)c1ccccc1C	none
Cc1ccnc(SCc2cc(=O)c(OC(=O)/C=C/c3ccc4c(c3)OCO4)co2)n1	none
CCCc1nc2ccccc2c(NC(=O)CN(C)CCc2ccc(OC)c(OC)c2)c1CC	MITF primary 70 | MITF inh conf inactive | AS interf ctr inactive
Cc1ccc(CN(CC(=O)N2CCN(c3ccccc3)CC2)S(=O)(=O)c2ccc(C)cc2)cc1	none
CCOC(=O)c1sc(NC(=O)CSc2nnc(CNC(=O)c3ccc([N+](=O)[O-])cc3)n2-c2ccc(F)cc2)c(C(=O)OCC)c1C	none
COc1cc(-c2[nH]nc3c2C(c2ccc4c(c2)OCO4)C(C#N)=C(N)O3)cc(OC)c1OC (stereo unspecified)	MITF primary 66 | MITF inh conf inactive | AS interf ctr inactive
CCOc1ccc(N2C(=O)c3ccccc3NC2c2ccc(N(C)C)cc2)cc1 (stereo unspecified)	none
O=C1CC(N2CCCC2)C(=O)N1c1ccc(Cl)c(Cl)c1 (stereo unspecified)	none
Cc1ccc(OCCOCCN2CCN(C)CC2)c(C(C)(C)C)c1	MITF primary 56.3 | MITF inh conf inactive | AS interf ctr inactive
